Results from PubChem BioAssay AID720706 (Broad Institute, 2013).
About 5,500 (1.6%) of roughly 350,000 compounds were called active.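 Rule for the calls: active = significant combined selectivity score with lowered wild-type GFP, culture density cut under 30%, mutant RFP and density less affected; inactive = any of these conditions unmet.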 What follows is part of a selection rich in actives, with near analogues and random picks from the rest.

Experiment: reduced GFP signal of wild-type E. coli, primary screen, bacterial rRNA inhibitor project, GFP/RFP fluorescence, OD600, single point (AID 720706)
Details: E. coli WT GFP vs humanized-ribosome RFP mutants, 24 h; GFP signal change (wild-type ribosome): stronger effect = lower value, DMSO median 0, no signal -100; OD600 change: measured here: OD600 growth, DMSO median 0, no signal -100; RFP signal change: measured here: RFP humanized mutant strains, DMSO median 0, no signal -100, concentration not given here

For `Cc1ccc(C)c(NC(=O)c2cc(-c3cc(C)cc(C)c3O)n[nH]2)c1`, which GFP signal change (wild-type ribosome) is on record?
Its GFP signal change (wild-type ribosome) is -26.5% (active).

What about the OD600 change of the same molecule?
The OD600 change was -6.64%.

What about the RFP signal change of the same molecule?
The RFP signal change was -4.96%.

For `COc1cccc(NC(=O)Nc2ccc3c(c2)OC[C@@H](C)NC[C@@H](C)[C@H](OC)CN(C)C3=O)c1`, which GFP signal change (wild-type ribosome) is on record?
The GFP signal change (wild-type ribosome) was 0.255% (inactive).

And the OD600 change?
Its OD600 change is 0.1%.

And the RFP signal change?
Its RFP signal change is 2.58%.

Which GFP signal change (wild-type ribosome) does the source give for `CC(C)=C1SC(N2CCN(c3ccc(C)c(Cl)c3)CC2)=NC1=O` here?
The GFP signal change (wild-type ribosome) was -1.49% (inactive).

What about the OD600 change of the same molecule?
The OD600 change was -2.03%.

And the RFP signal change?
The RFP signal change was -2.71%.

Which GFP signal change (wild-type ribosome) does the source give for `CCOc1cc(/C=C2\SC(N3CCCCC3)=NC2=O)ccc1O` here?
The GFP signal change (wild-type ribosome) was -19.3% (inactive).

And the OD600 change?
The OD600 change was -20.3%.

What about the RFP signal change of the same molecule?
Its RFP signal change is 8.23%.

Which GFP signal change (wild-type ribosome) does the source give for `O=C(NC1CCCC1)[C@@H]1[C@@H](CO)[C@@H]2Cn3c(ccc(-c4ccc(F)cc4)c3=O)[C@H]1N2Cc1cocn1` here?
Its GFP signal change (wild-type ribosome) is -0.879% (inactive).

What about the OD600 change of the same molecule?
Its OD600 change is 4.54%.

What about the RFP signal change of the same molecule?
Its RFP signal change is -1.31%.

Which GFP signal change (wild-type ribosome) does the source give for `COCCNC(=O)/C(C#N)=C/c1cccc(OCc2ccccc2)c1` here?
The GFP signal change (wild-type ribosome) was -27.3% (active).

And the OD600 change?
The OD600 change was -3.28%.

And the RFP signal change?
The RFP signal change was -7.68%.

For `C=C(C)CSc1nc(N)c2c3c(sc2n1)CCC3`, which GFP signal change (wild-type ribosome) is on record?
The GFP signal change (wild-type ribosome) was -39.8% (active).

And the OD600 change?
The OD600 change was -31.8%.

What about the RFP signal change of the same molecule?
Its RFP signal change is -10.7%.

For `CC(C)NC(=O)N1[C@H](C(=O)N2CCc3ccccc3C2)[C@@H](CO)[C@@H]2Cn3c(cccc3=O)[C@@H]21`, which GFP signal change (wild-type ribosome) is on record?
Its GFP signal change (wild-type ribosome) is -0.919% (inactive).

And the OD600 change?
The OD600 change was -4.45%.

What about the RFP signal change of the same molecule?
The RFP signal change was -2.12%.

What does the source list for `COc1cccc(OC)c1C(=O)N1CCN(Cc2ccccc2F)CC1`?
GFP signal change (wild-type ribosome): 11.6% (inactive); OD600 change: 16.8%; RFP signal change: 0.962%

Which GFP signal change (wild-type ribosome) does the source give for `C[C@H](CO)N1C[C@H](C)[C@@H](CN(C)C(=O)c2ccncc2)Oc2cc(C3=CCCCC3)ccc2S1(=O)=O` here?
Its GFP signal change (wild-type ribosome) is -1.29% (inactive).

And the OD600 change?
Its OD600 change is -9.47%.

And the RFP signal change?
The RFP signal change was -3.74%.

Which results are given for `C=CCOC(=O)c1ccccc1C(=O)OCC=C`?
GFP signal change (wild-type ribosome): 7.54% (inactive); OD600 change: 7.92%; RFP signal change: 12%

For `O=C(c1ccc(N2CCOCC2)c([N+](=O)[O-])c1)N1CCN(c2ccccc2F)CC1`, which GFP signal change (wild-type ribosome) is on record?
Its GFP signal change (wild-type ribosome) is -19.6% (inactive).

What about the OD600 change of the same molecule?
The OD600 change was -35.6%.

What about the RFP signal change of the same molecule?
Its RFP signal change is -4.01%.

Which results are given for `S=C(Nc1ccc(Br)cc1Cl)N1CCC2(CC1)OCCO2`?
GFP signal change (wild-type ribosome): -18.4% (inactive); OD600 change: -20.4%; RFP signal change: -6.29%

With `O=C(COC(=O)c1ccc(O)cc1O)c1ccc2c(c1)OCCO2` as the molecule, how does the GFP signal change (wild-type ribosome) read?
Its GFP signal change (wild-type ribosome) is -13.2% (inactive).

What about the OD600 change of the same molecule?
Its OD600 change is -20.4%.

And the RFP signal change?
The RFP signal change was 0.835%.

Which results are given for `COc1ccc(OC)c(-c2csc(NC(=O)COC(=O)C3CC3)n2)c1`?
GFP signal change (wild-type ribosome): -18% (active); OD600 change: -4.55%; RFP signal change: 5.3%

With `Cc1cc(=O)[nH]c(N/N=C/c2c(C)nn(-c3ccccc3Cl)c2Cl)n1` as the molecule, how does the GFP signal change (wild-type ribosome) read?
Its GFP signal change (wild-type ribosome) is -2.91% (inactive).

And the OD600 change?
The OD600 change was 6.48%.

What about the RFP signal change of the same molecule?
The RFP signal change was -1.95%.

What does the source list for `CN1c2ccc(-c3ccccc3)cc2[C@@H]2[C@@H](CCN2C(=O)NC2CCCC2)[C@H]1CO`?
GFP signal change (wild-type ribosome): -26.6% (inactive); OD600 change: -47.4%; RFP signal change: 16.9%

What does the source list for `Cc1cccc(N=Nc2c(O)[nH]c3ccc(F)cc23)c1`?
GFP signal change (wild-type ribosome): -28.8% (active); OD600 change: 13.6%; RFP signal change: 8.49%

Which GFP signal change (wild-type ribosome) does the source give for `O=C(CN1CCCCC1)NC(=O)Nc1ccccc1F` here?
Its GFP signal change (wild-type ribosome) is 20.5% (inactive).

What about the OD600 change of the same molecule?
Its OD600 change is 19.5%.

And the RFP signal change?
The RFP signal change was 2.38%.

For `COCC#Cc1ccc([C@@H]2[C@@H](CO)N3CCCCN(C(=O)COC)C[C@@H]23)cc1`, which GFP signal change (wild-type ribosome) is on record?
The GFP signal change (wild-type ribosome) was 4.36% (inactive).

And the OD600 change?
The OD600 change was 1.27%.

And the RFP signal change?
Its RFP signal change is -1.64%.

For `Oc1c(Br)cc(/C=N/NC(=S)NCC2CCCO2)cc1Br` (centres undefined), which GFP signal change (wild-type ribosome) is on record?
The GFP signal change (wild-type ribosome) was -32.6% (active).

And the OD600 change?
Its OD600 change is -2.28%.

And the RFP signal change?
The RFP signal change was 0.247%.

What does the source list for `CCCN(C)C[C@H]1OCCCC[C@H](C)Oc2ccc(NS(=O)(=O)c3ccc(C)cc3)cc2C(=O)N([C@@H](C)CO)C[C@H]1C`?
GFP signal change (wild-type ribosome): -0.746% (inactive); OD600 change: -1.7%; RFP signal change: -0.147%

With `Cn1c(SCC(=O)N2CCCCC2)nc2c(c1=O)SCC2` as the molecule, how does the GFP signal change (wild-type ribosome) read?
Its GFP signal change (wild-type ribosome) is 5.14% (inactive).

What about the OD600 change of the same molecule?
Its OD600 change is -0.579%.

What about the RFP signal change of the same molecule?
Its RFP signal change is -0.99%.

For `CCCC#Cc1cnc2c(c1)C(=O)N([C@H](C)CO)C[C@H](C)[C@H](CN(C)S(=O)(=O)c1cn(C)cn1)O2`, which GFP signal change (wild-type ribosome) is on record?
Its GFP signal change (wild-type ribosome) is 7.7% (inactive).

What about the OD600 change of the same molecule?
Its OD600 change is 7.52%.

And the RFP signal change?
Its RFP signal change is -1.55%.

Which GFP signal change (wild-type ribosome) does the source give for `Cc1ccc(-n2c(SCC(=O)Nc3ncc(Cl)cc3Cl)nc3ccccc32)cc1` here?
Its GFP signal change (wild-type ribosome) is -23.3% (inactive).

What about the OD600 change of the same molecule?
Its OD600 change is -16.7%.

And the RFP signal change?
Its RFP signal change is 11.6%.

With `CC1CCCCC12NC(=O)N(CC(=O)OCC(=O)NCc1ccc(F)cc1)C2=O` (centres undefined) as the molecule, how does the GFP signal change (wild-type ribosome) read?
Its GFP signal change (wild-type ribosome) is -2.84% (inactive).

What about the OD600 change of the same molecule?
The OD600 change was -0.669%.

What about the RFP signal change of the same molecule?
The RFP signal change was -1.07%.

With `COCC#Cc1ccc([C@@H]2[C@@H](CO)N3C(=O)CN(C(=O)Nc4cc(F)ccc4F)C[C@@H]23)cc1` as the molecule, how does the GFP signal change (wild-type ribosome) read?
The GFP signal change (wild-type ribosome) was -10.5% (inactive).

And the OD600 change?
Its OD600 change is -5.07%.

What about the RFP signal change of the same molecule?
The RFP signal change was 3.1%.

With `O=S1(=O)CC(N2CCN(Cc3ccccc3F)CC2)CN1Cc1cn(Cc2cccc(C(F)(F)F)c2)nn1` (centres undefined) as the molecule, how does the GFP signal change (wild-type ribosome) read?
The GFP signal change (wild-type ribosome) was -29.5% (active).

And the OD600 change?
Its OD600 change is -22.9%.

And the RFP signal change?
The RFP signal change was -2.53%.

Which results are given for `COc1ccc(CNC(=O)CN(Cc2ccccc2Cl)C(=O)c2csnn2)cc1`?
GFP signal change (wild-type ribosome): 6.12% (inactive); OD600 change: 13.2%; RFP signal change: 1.92%

Which GFP signal change (wild-type ribosome) does the source give for `CC(O)c1ccc(OCCN(C)c2ccccn2)cc1` (centres undefined) here?
Its GFP signal change (wild-type ribosome) is 7.56% (inactive).

And the OD600 change?
The OD600 change was 9.08%.

What about the RFP signal change of the same molecule?
Its RFP signal change is -0.281%.

For `Cc1ccc2nc(-c3ccc(NC(=O)CN(C)S(=O)(=O)c4ccccc4)cc3)sc2c1`, which GFP signal change (wild-type ribosome) is on record?
Its GFP signal change (wild-type ribosome) is 6.45% (inactive).

What about the OD600 change of the same molecule?
The OD600 change was 6.57%.

What about the RFP signal change of the same molecule?
Its RFP signal change is -1.11%.

What does the source list for `CSc1nnc(NC(=O)c2nc(S(=O)(=O)Cc3ccc(C)cc3)ncc2Cl)s1`?
GFP signal change (wild-type ribosome): 2.78% (inactive); OD600 change: -0.98%; RFP signal change: 0.486%

Which results are given for `COc1ccc(Cl)cc1NC(=O)C(C)N1CCc2ccccc21` (centres undefined)?
GFP signal change (wild-type ribosome): -31% (active); OD600 change: -24.4%; RFP signal change: -3.11%
